Source: PubChem BioAssay
The sample as a whole holds a higher share of hits than the screen did.
STK33 kin inh – STK33 kinase inhibitors, primary screen, biochemical, luminescence, ADP-Glo, MBP substrate. hit rate 0.44% among 27,000. inhibition, % at 12.5 µM. Serine/threonine-protein kinase 33 (Homo sapiens), Q9BYT3. AID 2322, 2010; in the data active = inhibition above about 20%; inconclusive = no clear call, values can overlap the other calls
Target sequence (Q9BYT3 whole entry, looked up): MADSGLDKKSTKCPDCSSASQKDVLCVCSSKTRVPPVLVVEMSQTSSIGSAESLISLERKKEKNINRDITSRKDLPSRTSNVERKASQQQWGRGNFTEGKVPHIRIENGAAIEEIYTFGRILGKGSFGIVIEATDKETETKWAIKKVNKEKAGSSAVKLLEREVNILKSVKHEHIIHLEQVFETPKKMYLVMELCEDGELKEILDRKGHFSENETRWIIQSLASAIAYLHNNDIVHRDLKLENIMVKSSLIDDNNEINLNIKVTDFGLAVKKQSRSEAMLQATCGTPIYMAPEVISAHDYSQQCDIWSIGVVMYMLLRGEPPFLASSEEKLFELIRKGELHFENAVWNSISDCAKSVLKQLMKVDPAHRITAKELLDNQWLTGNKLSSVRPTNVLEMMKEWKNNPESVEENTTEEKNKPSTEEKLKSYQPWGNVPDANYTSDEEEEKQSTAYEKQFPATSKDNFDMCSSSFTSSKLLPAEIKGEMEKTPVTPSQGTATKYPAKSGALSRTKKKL
PD-1 reverse act – activators reversing PD-1 mediated T-cell inhibition, primary screen, luminescence, primary human CD4 T cells, PD-L1 beads | CellTiter-Glo 96 h | activation, % (concentration not given with the values) | 29,000 tested, under 10 active | AID 2316, 2010; call rule not given here;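 also: 0% = median vehicle wells and 100% = positive control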
NOMO-1 viab – NOMO-1 AML cell viability reduction, primary screen, STK33 inhibitor project, CellTiter-Glo luminescence | NOMO-1 AML viability, 72 h | hit rate 7.5% among 37,000 | AID 2330, 2010 | inhibition, % (no concentration beside the values); in the data active = inhibition above about 80%; inconclusive = no clear call, values can overlap the other calls
An asterisk follows results filed as active; u = inconclusive; x = no result given.

SMILES	STK33 kin inh	PD-1 reverse act	NOMO-1 viab
Cc1ccc2c(c1)C(=O)C1(O)CCN(c3ccccc3)C1=N2 (stereo not given)	1	3	109*
C[C@@H]1CN([C@@H](C)CO)C(=O)c2cccc(NC(=O)Nc3ccc(C(F)(F)F)cc3)c2O[C@@H]1CN(C)C(=O)Nc1cccc2ccccc12	x	-1	66
C[C@H]1CN([C@@H](C)CO)C(=O)c2cc(NS(=O)(=O)c3ccccc3)ccc2O[C@H]1CN(C)Cc1ccc(Oc2ccccc2)cc1	2	-1	53
COc1ccc(NC(=O)Nc2ccc3c(c2)CC(=O)N([C@@H](C)CO)C[C@H](C)[C@@H](CN(C)Cc2ccc(Oc4ccccc4)cc2)O3)cc1	4	-4	119*
N#Cc1cc2c(nc1SCC(=O)Nc1ccccc1OC(F)(F)F)CCCC2	4	x	-3
Cc1ccc(NC(=O)COc2ccc(Br)cc2Cl)c([N+](=O)[O-])c1	-3	0	-6
C[C@@H]1CN([C@H](C)CO)C(=O)c2cccc(NC(=O)Nc3ccc(C(F)(F)F)cc3)c2O[C@H]1CN(C)C(=O)Nc1ccc2c(c1)OCO2	x	-6	116*
C[C@H]1CN([C@@H](C)CO)C(=O)c2cc(NC(=O)Nc3ccc(C(F)(F)F)cc3)ccc2O[C@H]1CN(C)Cc1ccc(C(=O)O)cc1	-2	3	8
C=C1CC[C@@H]2[C@](C)(CO)[C@H](O)CC[C@@]2(C)[C@@H]1C/C=C1/C(=O)OC[C@H]1O	-1	-14	108*
COc1ccc(N(CC(=O)Nc2ccccc2F)S(C)(=O)=O)cc1Cl	-1	2	-4
Cc1cc2c(c(=O)n1CCN1CCOCC1)C(c1cccc(F)c1)C(C#N)=C(N)O2 (stereo not given)	x	-1	-1
CCc1nc(SCC(=O)Nc2ccc(Br)cc2)n[nH]1	1	-1	-3
C[C@@H]1CN([C@@H](C)CO)C(=O)c2cc(NC(=O)Nc3ccc(F)cc3)ccc2O[C@@H]1CN(C)Cc1ccc(Oc2ccccc2)cc1	7	-6	117*
COc1ccccc1CNc1cc(-c2nn3c(C)nnc3s2)ccc1C	3	x	4
CCCN1CC=C2C(C#N)(C#N)C(N)=C(C#N)C(c3ccc(OCC(N)=O)cc3)C2(C)C1 (stereo not given)	x	1	u
C[C@H]1CN([C@@H](C)CO)C(=O)Cc2cc(NS(=O)(=O)c3ccc(Cl)cc3)ccc2O[C@@H]1CN(C)Cc1ccc2c(c1)OCO2	-2	x	48
CS(=O)(=O)N(CC(=O)Nc1cc(C(F)(F)F)ccc1Cl)c1cccc(F)c1	0	x	-3
C[C@H]1CN([C@@H](C)CO)C(=O)c2cccc(NC(=O)c3nc4ccccc4s3)c2O[C@H]1CN(C)CC1CCCCC1	x	-2	50
C[C@@H]1CN([C@@H](C)CO)C(=O)c2cccc(NC(=O)Nc3ccccc3)c2O[C@H]1CN(C)C(=O)Nc1ccc(C(F)(F)F)cc1	x	-2	44
CC(NS(=O)(=O)c1ccc(F)cc1)C(=O)Nc1ccc(F)c(Cl)c1 (stereo not given)	-2	x	16
C[C@H](CO)N1C[C@H](C)[C@H](CN(C)C(=O)Nc2ccccc2)Oc2c(NC(=O)Nc3cccc4ccccc34)cccc2C1=O	x	-3	73
COC(=O)C1=CO[C@@H](O[C@@H]2O[C@H](CO)[C@@H](O)[C@H](O)[C@H]2O)[C@H]2[C@@H]1C=CC21C=C(C(C)O)C(=O)O1 (stereo not given in full)	-5	1	4
N#CCC(=O)NCc1cccs1	x	0	29
C[C@@H]1CN([C@@H](C)CO)C(=O)c2cccc(NC(=O)c3nc4ccccc4s3)c2O[C@@H]1CN(C)Cc1ccc(C(F)(F)F)cc1	x	-4	99*
C[C@H]1CN([C@@H](C)CO)C(=O)c2cccc(NC(=O)Nc3ccc(C(F)(F)F)cc3)c2O[C@@H]1CN(C)Cc1ccc(C(=O)O)cc1	x	x	-9
SMILES	STK33 kin inh	PD-1 reverse act	NOMO-1 viab
C[C@H]1CN([C@@H](C)CO)C(=O)c2cccc(NS(=O)(=O)c3ccccc3)c2O[C@H]1CN(C)Cc1ccc(C(=O)Nc2ccccc2N)cc1	x	0	120*
CC1OC(OC2C(C(=O)O)OC(O[C@H]3CC[C@@]4(C)C(CC[C@]5(C)C4CC=C4C6CC(C)(C)CC[C@]6(C(=O)OC6OC(CO)C(O)C(O)C6O)CC[C@]45C)C3(C)C)C(O)C2O)C(OC2OCC(O)C(O)C2O)C(O)C1O (stereo not given in full)	-1	2	1
COc1ccc(CC(=O)Nc2cccc(-c3nnc(-c4ccc(C)cc4)o3)c2)cc1OC	0	1	122*
C[C@H]1CN([C@@H](C)CO)C(=O)c2cccc(NC(=O)Nc3cccc4ccccc34)c2O[C@H]1CN(C)Cc1ccc(C(=O)Nc2ccccc2N)cc1	x	-2	128*
O=C1O[C@@H](c2ccccc2)[C@@H](c2ccccc2)N2[C@@H](c3ccccc3OCCO)[C@]3(C(=O)Nc4ccc(C#CCCO)cc43)[C@@H](C(=O)N3CCCCCCC3)[C@H]12	22*	x	x
C[C@H](CO)N1C[C@H](C)[C@H](CN(C)Cc2ccc(C(=O)Nc3ccccc3N)cc2)Oc2ccc(NC(=O)C3CC3)cc2CC1=O	x	-5	127*
C[C@H]1CN([C@@H](C)CO)C(=O)c2cc(NC(=O)Nc3ccc(C(F)(F)F)cc3)ccc2O[C@@H]1CN(C)Cc1ccc(C(F)(F)F)cc1	0	-13	114*
C[C@@H]1CN([C@H](C)CO)C(=O)c2cccc(NS(=O)(=O)c3ccc(F)cc3)c2O[C@H]1CN(C)Cc1ccc(C(=O)Nc2ccccc2N)cc1	x	0	57
COc1cccc(C(=O)Nc2cccc(OC(C)C(=O)c3cccc(Cl)c3)c2)c1 (stereo not given)	0	1	19
Cc1cccc(C(=O)Nc2ccc3[nH]c(=O)[nH]c3c2)c1	x	1	-26
CC(=O)c1c(C)nn(CC(O)COc2ccc3c(c2)CCC3)c1C (stereo not given)	0	-2	55
